# Measured values as given in PubChem BioAssay.
# Active and inactive are the calls of the source. Unless noted, the rule behind the calls is not given here.
# Key:
# [1] = system: Wnt5a (protein binding on small-molecule microarray); test: Wnt5a binders on small-molecule microarray, primary screen, biophysical, 635/667 nm fluorescence (AID 1142); conditions: 635 nm fluorescence, higher = more signal;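 note: fluorescence read at 667 nm with signal to noise per printed feature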
# [2] = cell viability in Huh7 cells, primary screen, cytotoxicity control for HCV replication inhibitor project, CellTiter-Glo luminescence, basal, 48 h (AID 1143); conditions: Huh7 HCV replicon, higher = more signal, called active from +8 up or from −8 down;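 note: Huh7 hepatoma cells carrying a hepatitis C replication reporter with no stimulus; test concentration not given here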
# [3] = P. aeruginosa biofilm formation inhibitors, primary screen, PAO1 strain, BacTiter-Glo luminescence, LB-PBS (AID 1144); conditions: 12 h, higher = more signal
# [4] = CREB reporter modulators without forskolin, primary screen, cell-based, PC12, CRE-LacZ reporter, unstimulated (AID 1145); conditions: no forskolin, luminescence, 4.5 h, higher = more signal, called active from +8 up or from −8 down
# [5] = CREB reporter modulators under forskolin, primary screen, cell-based, PC12, CRE-LacZ reporter, forskolin-stimulated (AID 1146); conditions: luminescence, 4.5 h, higher = more signal, called active from +8 up or from −8 down;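 note: PC12 cells with 6xCRE LacZ reporter stimulated by forskolin 10 µM; beta-galactosidase reporter signal reflecting CREB driven transcription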
# [6] = molecular target: Streptavidin (Streptomyces avidinii) (UniProt P22629); test: streptavidin binders on small-molecule microarray, primary screen, artefact control for SMM compound annotation, biophysical, 635/667 nm fluorescence (AID 1147); conditions: streptavidin binding, higher = more signal;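 note: signal reflects streptavidin binding to arrayed compounds as a control protein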
# Sequence of Streptavidin (Streptomyces avidinii) (P22629 whole entry, looked up): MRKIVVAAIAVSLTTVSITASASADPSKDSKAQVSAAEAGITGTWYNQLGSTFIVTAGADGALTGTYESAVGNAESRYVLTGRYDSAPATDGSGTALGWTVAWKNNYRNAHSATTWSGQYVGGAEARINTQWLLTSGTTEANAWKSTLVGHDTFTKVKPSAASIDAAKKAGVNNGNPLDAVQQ
# [7] = small-molecule binders of probe aInhba, primary screen, biochemical, small-molecule microarray, 635/667 nm fluorescence (AID 1148); conditions: higher = more signal;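 note: score merges 667nm spot fluorescence with signal-to-noise for antibody binding to printed compounds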
# Torsin-1A (Homo sapiens) [8] = molecular target: Torsin-1A (Homo sapiens) (UniProt O14656); test: torsin A binders from cell lysate, primary screen, small-molecule microarray, wild-type, 635/667 nm (AID 1149); conditions: COS7 hTOR1A-WT lysate, 635 nm fluorescence, higher = more signal
# Sequence of Torsin-1A (Homo sapiens) (O14656 whole entry, looked up): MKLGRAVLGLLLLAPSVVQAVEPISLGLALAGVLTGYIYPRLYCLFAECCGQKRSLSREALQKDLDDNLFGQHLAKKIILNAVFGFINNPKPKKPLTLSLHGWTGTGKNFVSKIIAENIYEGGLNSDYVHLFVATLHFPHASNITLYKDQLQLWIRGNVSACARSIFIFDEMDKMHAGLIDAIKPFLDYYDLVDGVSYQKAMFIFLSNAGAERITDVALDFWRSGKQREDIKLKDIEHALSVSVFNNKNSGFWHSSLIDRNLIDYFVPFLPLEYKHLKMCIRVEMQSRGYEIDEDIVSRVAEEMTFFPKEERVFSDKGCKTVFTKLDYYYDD
# Torsin-1A (Homo sapiens) [9] = molecular target: Torsin-1A (Homo sapiens) (UniProt O14656); test: small-molecule binders of mutant TOR1A in lysate, primary screen, cell lysate, small-molecule microarray, COS7 lysate, 635/667 nm fluorescence (AID 1150); conditions: COS7 hTOR1A mutant lysate, 635 nm fluorescence, higher = more signal;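 note: score pools 667 nm emission and signal to noise measuring lysate protein binding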
# [10] = system: Sonic hedgehog protein (Shh); test: small-molecule binders of Shh protein, primary screen, biochemical, small-molecule microarray, 635/667 nm fluorescence (AID 1151); conditions: small-molecule microarray binding, 635 nm fluorescence; higher = more signal;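 note: Shh protein binding to compounds spotted on small-molecule microarray slides; score combines spot fluorescence intensity with signal-to-noise across triplicate slides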
# [11] = E. coli DRC41 culture turbidity changes, primary screen, E. coli filamentation inducer project, strain DRC41, OD650, 48 h (AID 1152);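 note: E. coli MC1000 strain DRC41 lacking acrAB efflux pump and sulA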; conditions: E. coli DRC41 (acrAB sulA), higher = more signal, called active from +8 up or from −8 down
# [12] = small-molecule binders of probe aLefty1, primary screen, biochemical, small-molecule microarray, 635/667 nm fluorescence (AID 1153); conditions: higher = more signal;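 note: score merges spot fluorescence with signal-to-noise ratio from the scanned slide images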
# [13] = PSAC antagonists in infected red cells, primary screen, cell-based, P. falciparum Indochina, OD700, 1 h (AID 1154); conditions: P. falciparum Indochina infected RBC osmotic lysis, higher = more signal, called active from +8 up or from −8 down
# [14] = PSAC antagonists in infected red cells, primary screen, cell-based, P. falciparum Indochina, OD700, 2 h (AID 1155);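 note: lysis reports solute entry through the parasite surface anion channel PSAC; channel blockers reduce lysis of infected cells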; conditions: P. falciparum Indochina infected erythrocytes, osmotic lysis OD700; higher = more signal, called active from +8 up or from −8 down
# [15] = osmotic lysis modulators in infected erythrocytes, primary screen, PSAC antagonist project, cell-based, P. falciparum Indochina, OD700, 3 h (AID 1156); conditions: higher = more signal, called active from +8 up or from −8 down
# [16] = PSAC antagonists in infected red cells, primary screen, cell-based, P. falciparum Indochina, OD700, 18 h (AID 1157); conditions: P. falciparum Indochina infected erythrocytes, osmotic lysis OD700, 18 h; higher = more signal, called active from +8 up or from −8 down
# [17] = modulators of S6 phosphorylation in cells, primary screen, cell-based, A549, cytoblot, luminescence, serum-stimulated (AID 1158); conditions: A549 phospho-S6 cytoblot, 5 h, higher = more signal;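 note: serum-stimulated A549 lung adenocarcinoma cells; signal is phosphorylated S6 detected by cytoblot immunostaining with HRP secondary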
# [18] = molecular target: NADPH oxidase 2 (Homo sapiens) (UniProt P04839); test: NOX2-dependent H2O2 signal modulators, primary screen, NOX inhibitor project, cell-based, HEK293-NOX2, PMA-stimulated, Amplex Red fluorescence (AID 1159); conditions: 45 min, higher = more signal, called active from +8 up or from −8 down; note: test concentration not given here
# Sequence of NADPH oxidase 2 (Homo sapiens) (P04839 whole entry, looked up): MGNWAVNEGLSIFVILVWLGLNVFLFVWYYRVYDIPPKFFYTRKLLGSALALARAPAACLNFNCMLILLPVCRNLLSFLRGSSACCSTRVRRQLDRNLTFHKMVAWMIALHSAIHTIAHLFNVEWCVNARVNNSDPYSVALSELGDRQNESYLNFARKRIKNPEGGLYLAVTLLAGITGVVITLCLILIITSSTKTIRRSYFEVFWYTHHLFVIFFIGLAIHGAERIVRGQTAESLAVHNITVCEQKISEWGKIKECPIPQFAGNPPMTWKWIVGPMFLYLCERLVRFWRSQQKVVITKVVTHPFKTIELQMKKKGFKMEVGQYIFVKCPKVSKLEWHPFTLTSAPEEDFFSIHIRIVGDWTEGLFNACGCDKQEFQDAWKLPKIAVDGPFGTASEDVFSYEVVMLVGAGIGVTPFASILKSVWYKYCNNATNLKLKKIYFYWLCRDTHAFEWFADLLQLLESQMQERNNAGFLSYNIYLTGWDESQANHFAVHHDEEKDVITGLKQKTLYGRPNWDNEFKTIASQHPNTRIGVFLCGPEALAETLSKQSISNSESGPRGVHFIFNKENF
# [19] = molecular target: NADPH oxidase 4 (Homo sapiens) (UniProt Q9NPH5); test: NOX4-dependent H2O2 signal modulators, primary screen, NOX inhibitor project, cell-based, HEK293-NOX4, tetracycline-induced, Amplex Red fluorescence (AID 1160); conditions: 45 min, higher = more signal, called active from +8 up or from −8 down
# Sequence of NADPH oxidase 4 (Homo sapiens) (Q9NPH5 whole entry, looked up): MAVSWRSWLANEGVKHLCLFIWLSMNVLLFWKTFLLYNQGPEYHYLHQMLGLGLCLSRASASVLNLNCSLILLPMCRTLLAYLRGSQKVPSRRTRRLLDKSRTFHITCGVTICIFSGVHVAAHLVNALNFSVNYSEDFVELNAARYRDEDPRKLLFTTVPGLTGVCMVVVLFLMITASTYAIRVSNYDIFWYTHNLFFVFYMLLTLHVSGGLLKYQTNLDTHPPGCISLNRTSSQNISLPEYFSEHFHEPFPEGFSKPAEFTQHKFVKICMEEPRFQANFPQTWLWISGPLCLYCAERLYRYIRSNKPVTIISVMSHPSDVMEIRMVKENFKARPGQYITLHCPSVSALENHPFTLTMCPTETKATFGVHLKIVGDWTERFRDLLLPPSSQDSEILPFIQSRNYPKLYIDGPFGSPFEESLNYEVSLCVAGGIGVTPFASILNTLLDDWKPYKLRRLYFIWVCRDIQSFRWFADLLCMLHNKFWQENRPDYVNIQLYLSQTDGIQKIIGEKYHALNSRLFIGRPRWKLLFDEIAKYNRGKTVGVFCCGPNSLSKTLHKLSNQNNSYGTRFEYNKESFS
# [20] = molecular target: NADPH oxidase 5 (Homo sapiens) (UniProt Q96PH1); test: NOX5-dependent H2O2 signal modulators, primary screen, NOX inhibitor project, cell-based, HEK293-NOX5, Amplex Red fluorescence (AID 1161); conditions: HEK293-NOX5, ionomycin, 45 min, higher = more signal
# Sequence of NADPH oxidase 5 (Homo sapiens) (Q96PH1 whole entry, looked up): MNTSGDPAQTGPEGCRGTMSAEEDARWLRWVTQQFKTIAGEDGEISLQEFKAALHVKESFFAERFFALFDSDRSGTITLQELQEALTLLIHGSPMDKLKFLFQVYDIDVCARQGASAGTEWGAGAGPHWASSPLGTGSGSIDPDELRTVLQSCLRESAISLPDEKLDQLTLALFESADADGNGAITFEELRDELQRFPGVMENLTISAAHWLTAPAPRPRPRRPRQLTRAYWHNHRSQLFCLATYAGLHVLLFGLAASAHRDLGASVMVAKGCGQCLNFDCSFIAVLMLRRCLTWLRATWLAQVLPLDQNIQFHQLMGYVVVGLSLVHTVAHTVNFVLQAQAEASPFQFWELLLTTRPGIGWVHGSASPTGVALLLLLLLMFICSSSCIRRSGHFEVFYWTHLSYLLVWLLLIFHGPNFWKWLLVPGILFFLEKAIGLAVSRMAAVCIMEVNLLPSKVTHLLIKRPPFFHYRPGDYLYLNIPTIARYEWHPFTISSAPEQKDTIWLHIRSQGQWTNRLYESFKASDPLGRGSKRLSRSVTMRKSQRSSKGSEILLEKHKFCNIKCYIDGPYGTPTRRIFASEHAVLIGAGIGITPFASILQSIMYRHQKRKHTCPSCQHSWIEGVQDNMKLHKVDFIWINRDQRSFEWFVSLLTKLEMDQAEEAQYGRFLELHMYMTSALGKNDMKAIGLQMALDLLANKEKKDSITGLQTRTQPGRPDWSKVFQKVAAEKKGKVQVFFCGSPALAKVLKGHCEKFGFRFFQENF
Structure (SMILES),composite z-score [1],z-score [2],z-score [3],z-score [4],z-score [5],composite z-score [6],composite z-score [7],composite z-score (Torsin-1A (Homo sapiens) [8]),composite z-score (Torsin-1A (Homo sapiens) [9]),composite z-score [10],z-score [11],composite z-score [12],z-score [13],z-score [14],z-score [15],z-score [16],z-score [17],z-score [18],z-score [19],z-score [20]
[N-]=[N+]=NCc1ccccc1[C@@H]1OC(c2ccc(OCCCO)cc2)=N[C@]1(Cc1ccccc1N=[N+]=[N-])C(=O)NCC(O)CO (stereo not given in full),0.88,-1.49 (inactive),0.12 (inactive),0.47 (inactive),-0.806 (inactive),1.74,0.791,0.553,1.65,-0.771,0.553 (inactive),1.31,20.2 (active),5.06 (inactive),1.09 (inactive),1.1 (inactive),-0.0256,-0.868 (inactive),0.704 (inactive),1.5
O=C1[C@H]2C=C(I)[C@H](C[C@@H]2OCCCCCCO)[C@@]12CO2,-0.302,0.567 (inactive),-0.04 (inactive),1.21 (inactive),1.77 (inactive),-0.324,0.255,0.349,0.541,1.07,-1.02 (inactive),0.0834,5.11 (inactive),0.713 (inactive),0.487 (inactive),0.035 (inactive),-0.251,-0.212 (inactive),0.645 (inactive),-1.22
COC(=O)c1cccc([C@H]2OC(=CC(=O)OC(C)C)C[C@@H](c3cccc(C(=O)OC)c3)O2)c1,1.19,-2.17 (inactive),0.111 (inactive),1.26 (inactive),1.05 (inactive),1.21,0.0649,1.64,1.53,1,-0.576 (inactive),0.635,18.5 (active),3.17 (inactive),0.487 (inactive),0.683 (inactive),0.0055,-0.679 (inactive),-1.6 (inactive),-2.04
CCC(CC)C(O)C1C=CC2C(=O)N(c3ccccc3)C(=O)C2N1Nc1ccccc1F (stereo not given),0.0501,-1.14 (inactive),-0.615 (inactive),-0.62 (inactive),0.492 (inactive),0.292,-0.0044,0.838,0.597,-0.455,-0.372 (inactive),0.0315,0.834 (inactive),0.412 (inactive),0.164 (inactive),0.584 (inactive),-0.364,0.223 (inactive),-0.0786 (inactive),-0.39
CC(C)C(=C=CC[C@H](O)c1ccccc1OCCO)C[C@H](O)COCc1ccccc1,-0.042,-2.03 (inactive),0.297 (inactive),16 (active),-0.0014 (inactive),-0.266,-0.101,-0.0509,1.12,0.0553,-0.188 (inactive),-0.174,13.2 (active),2.13 (inactive),1.54 (inactive),1.21 (inactive),-0.181,-1.34 (inactive),-1.44 (inactive),-2.38
CCCCC(=C=CC[C@H](O)c1ccc(CO)o1)CCO,0.0119,0.0865 (inactive),0.0836 (inactive),0.96 (inactive),1.56 (inactive),-0.144,-0.128,1.39,0.587,1.69,-0.258 (inactive),-0.0445,2 (inactive),0.278 (inactive),0.517 (inactive),0.134 (inactive),-0.189,0.802 (inactive),-0.0669 (inactive),-0.395
C=CCN1C(=O)[C@]2(O[C@H](CCn3cc([C@H](O)c4ccccc4)nn3)[C@@H]([Si](C)(C)c3ccc(OC)cc3)[C@@H]2C)c2cc(NC(=O)c3ccc(OC)cc3)ccc21,0.0292,-3.84 (inactive),-1.5 (inactive),1.05 (inactive),-1.54 (inactive),-0.0759,0.117,-0.68,0.0247,1.36,0.294 (inactive),0.179,5.48 (inactive),2.21 (inactive),2.59 (inactive),1.18 (inactive),-0.0732,0.51 (inactive),0.564 (inactive),-0.0881
[N-]=[N+]=Nc1ccccc1[C@@H]1OC(c2ccc(OCCCO)cc2)=N[C@]1(Cc1ccccc1)C(=O)NCCN1CCOCC1,0.458,-5.28 (inactive),-0.528 (inactive),0.4 (inactive),-1.37 (inactive),1.29,0.347,0.612,1.25,-0.368,0.146 (inactive),0.142,30.2 (active),26.5 (active),3.9 (inactive),1.92 (inactive),1.39,-3.29 (inactive),-1.23 (inactive),-2.13
